Source: PubChem
SENP8 block-1 – SENP8 (human) protease inhibition | Q96LD8 | recombinant SENP8, Nedd8 substrate fluorescence | inhibition, % at 20 µM | 360,000 tested, 0.64% active; in the data active = inhibition mostly above about 40%, no sharp cut-off; inactive = mostly below about 27%
Target sequence (Q96LD8 whole entry, looked up): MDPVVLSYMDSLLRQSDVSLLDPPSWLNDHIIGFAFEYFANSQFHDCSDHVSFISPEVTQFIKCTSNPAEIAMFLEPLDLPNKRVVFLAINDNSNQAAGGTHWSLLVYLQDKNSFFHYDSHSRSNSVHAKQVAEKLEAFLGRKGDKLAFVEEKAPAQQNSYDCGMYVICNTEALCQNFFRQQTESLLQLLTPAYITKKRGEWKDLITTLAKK
SENP6 inh – inhibitors of human SENP6 protease | Recombinant SENP6 catalytic domain, aminoluciferin luminescence | inhibition, % at 10 µM | 330,000 tested, 1.8% active | AID 2599;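 active = inhibition above about 50% at the single tested dose, limit read from the data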
SENP8 block-2 – SENP8 protease inhibition | Q96LD8 | purified SENP8, Z-RLRGG-aminoluciferin cleavage, luminescence | inhibition, % at 10 µM | 330,000 tested, 1.2% active | AID 2540; in the data active = inhibition above about 50%
AHR act – activators of human aryl hydrocarbon receptor | AHR-responsive luciferase reporter cells, luminescence | activation, % at 5 µM | 320,000 tested, 2.5% active; in the data active = activation above about 47%
SENP7 inh – blocks the human protease SENP7. Q9BQF6. recombinant SENP7, Z-RLRGG-aminoluciferin luminescence, 40 min. inhibition, % at 5 µM. 330,000 tested, 1.5% active. AID 434973;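 active = inhibition above about 50% at the single test dose, limit read from the data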
Target sequence (Q9BQF6 706-1050 limits assumed): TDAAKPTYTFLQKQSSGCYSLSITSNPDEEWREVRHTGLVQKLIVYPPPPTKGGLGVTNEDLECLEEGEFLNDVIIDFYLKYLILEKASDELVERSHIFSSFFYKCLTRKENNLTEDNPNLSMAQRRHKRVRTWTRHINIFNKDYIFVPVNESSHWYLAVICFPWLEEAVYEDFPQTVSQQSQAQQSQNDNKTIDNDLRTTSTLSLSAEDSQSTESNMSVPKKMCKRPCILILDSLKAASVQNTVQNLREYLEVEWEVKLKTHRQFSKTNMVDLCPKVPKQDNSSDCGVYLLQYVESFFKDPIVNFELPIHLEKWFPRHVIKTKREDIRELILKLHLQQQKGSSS
EBI2 antag – blocks human EBI2 receptor beta-arrestin signaling; EBI2 beta-arrestin recruitment, luminescence, 7a,25-OHC stimulated; inhibition, % at 5 µM; P32249; 360,000 tested, 0.81% active; in the data active = inhibition above about 38%;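 note: enzyme fragment complementation signal reports receptor beta-arrestin coupling in cells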
SENP8 inh conf – SENP8 (human) inhibition, single concentration confirmation | purified SENP8, Nedd8-AMC/pro-Nedd8 cleavage fluorescence, 30 min | inhibition, % at 25 µM | shares compounds with SENP8 block-1 | 1,400 tested, 15% active; in the data active = inhibition mostly above about 39%, no sharp cut-off; inactive = mostly below about 34%
Numbers stand for hits; . = inactive; / = no result shown. This is a sample that favours compounds with a hit; in the whole collection about 5% have one here.

SMILES	SENP8 block-1	SENP6 inh	SENP8 block-2	AHR act	SENP7 inh	EBI2 antag	SENP8 inh conf
COc1ccc(CSc2nnnn2C)cc1[N+](=O)[O-]	48	.	.	.	.	.	.
COc1ccc(CNC(=O)[C@H](C)N2C(=O)N3CCc4c([nH]c5ccccc45)[C@@]3(C)C2=O)cc1OC	51.4	.	.	.	.	.	.
COc1ccc(-c2cc(=O)n(CCC#N)[nH]2)cc1	43.2	.	.	.	.	.	.
Cc1oc2ccc(OS(C)(=O)=O)cc2c1C(=O)OC(C)C	.	.	.	.	.	.	/
Cc1[nH][nH]c(=O)c1C(c1ccc(-c2ccc(Cl)c(Cl)c2)o1)c1c(C)[nH][nH]c1=O	73.7	.	.	.	.	.	62.9
CCOC(=O)c1nn(-c2ccccc2C)c(=O)c2c(N)scc12	47	.	.	.	.	.	.
O=C(NC(=S)NNC(=O)c1ccccc1O)c1ccc(F)cc1	.	.	.	.	.	.	/
CCc1ccc(NC(=O)NCCN2CCc3ccccc3C2)cc1	45	.	.	.	.	.	.
CCOC(=O)C1(CC2CCCCO2)CCN(Cc2cn[nH]c2-c2cccc(F)c2)CC1 (stereo unspecified)	45	.	.	.	.	.	.
CN(C1=NS(=O)(=O)c2ccccc21)c1ccc(OC(=O)c2ccccc2F)cc1	.	/	/	/	/	.	/
CN(C)c1ccc(N2CN=C3SCC(=O)N3C2)cc1	52	.	.	.	.	.	.
CCC(C)NCCOc1ccc(C)cc1[N+](=O)[O-] (stereo unspecified)	40.2	/	/	/	/	.	.
COc1cccc(-c2cc(C(=O)N3CCc4ccccc4C3)no2)c1	58.1	.	.	.	.	.	78.0
Cc1ccc(Sc2ccc(/C=N/O)cc2[N+](=O)[O-])cc1	42	.	.	.	.	.	.
CCOC(=O)N1CCN(C(=O)c2ccc(S(=O)(=O)Nc3ccccc3)cc2)CC1	.	.	.	.	.	.	/
COc1ccccc1OCCCCN1CCN(c2ccccc2OC)CC1	48	.	.	.	.	.	.
N#CC1(c2ccc(NC(=O)c3ccccc3)cc2)CCCC1	.	/	/	.	/	.	/
Cc1cc2ccccn2c1C(=O)c1ccc(NN)c([N+](=O)[O-])c1	42	.	.	.	.	.	.
O=C(/C=C/c1ccc(-c2ccccc2[N+](=O)[O-])o1)c1ccccc1	.	/	/	.	/	.	/
CC(=O)C1=NN(c2ccccc2)C(c2ccc3c(c2)OCO3)N1c1ccc(N2CCOCC2)cc1 (stereo unspecified)	43.6	.	.	.	.	.	.
CC1(C(=O)Nc2ccc3ccccc3c2)CCC(=O)N1CCOc1ccccc1 (stereo unspecified)	.	/	/	/	/	.	/
O=C(Nc1ccc(S(=O)(=O)Nc2nccs2)cc1)c1ccc(F)cc1	.	.	.	.	.	.	/
O=C(c1ccccc1)[C@@H]1[C@@H](C(=O)c2ccc(F)cc2)[C@@]2(C(=O)Nc3ccccc32)[C@H]2c3ccccc3C=CN12	54	64	.	.	.	.	66
Cc1nc2ccc(NC(=O)c3ccc(Cl)c(NC(=O)c4cccs4)c3)cc2s1	.	.	.	.	.	.	/
CCCCOC(=O)Cn1c(=N)n(CCN2CCOCC2)c2ccccc21	.	.	.	.	.	.	/
SMILES	SENP8 block-1	SENP6 inh	SENP8 block-2	AHR act	SENP7 inh	EBI2 antag	SENP8 inh conf
COC(=O)C1(C(=O)OC)C[C@H](/C=C/c2ccccc2)N(Cc2ccccc2OC)[C@@H]1c1ccccc1	.	/	/	/	/	.	/
O=C(COc1ccc2ccccc2c1Br)N1CCCCC1	.	.	.	.	.	.	/
COc1ccc(C2c3ccc(O)cc3Oc3ncn4nc(-c5ccco5)nc4c32)cc1OC (stereo unspecified)	.	.	.	.	.	.	/
[O-]C1=N/[N+](=C/c2ccccc2Cl)CC1	50.2	.	.	.	.	.	.
Cc1cc(C)c(C)c(S(=O)(=O)NC(C(=O)NCCc2ccco2)C(C)C)c1C (stereo unspecified)	.	.	.	.	.	.	/
CCn1nnnc1-c1ccc(OC)c(S(=O)(=O)Nc2ccccc2OC)c1	.	/	/	/	/	.	/
O=C(CCc1nnc(CCCc2ccccc2)o1)NCCN1CCOC1=O	.	.	.	.	.	.	/
Cc1cc(C)n(-c2ccc(-n3ccnc3)nn2)n1	.	.	.	.	.	.	/
CCN(CC)C(=O)Cc1ccccc1	42	.	.	.	.	.	.
O=c1[nH]cnc(O)c1C(c1cccc([N+](=O)[O-])c1)c1c(O)nc[nH]c1=O	.	.	.	.	.	.	/
CCN1CCN(c2ccc(NC(=O)c3ccc([N+](=O)[O-])o3)cc2Cl)CC1	52.5	/	/	/	/	.	.
O=C(N/N=C/c1ccc(C(F)(F)F)cc1)c1ccc(O)cc1	.	.	.	.	.	.	/
O=C(CCNC(=O)c1ccc([N+](=O)[O-])cc1)Nc1nccs1	.	.	.	.	.	.	/
COc1ccc(C(=O)N2CCCC(c3cc(C(=O)NCc4ccccc4)no3)C2)cc1 (stereo unspecified)	.	/	/	/	/	.	/
Cc1ccc(NC(=O)c2ccc3c(c2)OCCO3)cc1S(=O)(=O)Nc1cccc(Cl)c1	.	.	.	.	.	.	/
O=C(O)c1ccc(S(=O)(=O)Nc2ccc(O)c(Sc3nc4ccccc4s3)c2)cc1	.	.	.	.	.	.	/
C=CC(C)(O)CCC=C(C)C (stereo unspecified)	41	.	.	.	.	.	.
O=[N+]([O-])c1ccc(N2CCN(S(=O)(=O)c3ccccc3)CC2)cc1NCc1cccnc1	49.9	.	.	.	.	.	.
Cc1ccc(C(=O)N/C(=C/c2ccc(-c3cccc([N+](=O)[O-])c3)o2)C(=O)NC(C)C)cc1	47	.	.	.	.	.	.
COC(=O)/C(=C/Nc1ccc(O)cc1)[N+](=O)[O-]	74	.	.	.	.	.	.
CC(C)N1CCN(Cc2coc3ccccc3c2=O)CC1CCO (stereo unspecified)	.	.	.	.	.	.	/
Nc1nc(/C=C/c2cccnc2)nc(-c2ccccc2O)n1	.	.	.	.	.	.	/
O=c1cc(O)c2c(=O)n(-c3ccccc3)c3c(c2o1)CCCCCC3	.	.	.	.	.	.	/
Cc1nc2c(OCc3ccc(C(F)(F)F)cc3)cccn2c1N(C)CC1CC1	.	/	/	/	/	.	/
COc1ccc(N=Cc2nc(-c3ccccc3)oc2OC(C)=O)cc1	.	.	.	.	.	.	/
CC(=O)NC(Cc1ccc(F)cc1)C(=O)NC1CCN(c2ncccc2[N+](=O)[O-])CC1 (stereo unspecified)	.	.	.	.	.	.	/
